Source: PubChem
Pf growth 96h = P. falciparum growth inhibition at 96 hour, primary screen for plastid delayed-death inhibitors; P. falciparum luciferase reporter growth, 96 h; Potency, µM (top dose mostly 28.7 µM), for the others: at the top dose activity change, negative = inhibition, actives largely listed as inhibitors; actives 6.9% (n = 320,000); AID 504834; active means well fitted inhibition curve with a large enough effect; inconclusive means small, poorly fitted or top-dose-only effect, or another doubt; inactive means no such curve, though single readings can be large or run the other way; further: potency means the concentration at half of the fitted maximal effect; on the % scale 0 is the no-effect control and ±100 the full control effect
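Plates of compound plus infected erythrocytes (2% hematocrit, 0.05% parasitemia final) incubate 96 hours, 37 C, 5% CO2. Detection reagent added; reduced luminescence from the parasites' luciferase reporter flags inhibition.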
Pf growth 48h = inhibits P. falciparum growth in the first generation, 48 h; P. falciparum luciferase growth in erythrocytes, 48 h; Potency, µM (highest dose often 28.7 µM), inactives show at the top dose activity change, negative = inhibition, actives largely listed as inhibitors; actives 5.9% (n = 310,000); active means well fitted inhibition curve with a large enough effect; inconclusive means small, poorly fitted or top-dose-only effect, or another doubt; inactive means no such curve, though single readings can be large or run the other way; further: potency means the concentration at half of the fitted maximal effect; on the % scale 0 is the no-effect control and ±100 the full control effect
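Firefly luciferase activity from engineered P. falciparum reports growth; inhibitors lower the luminescent signal. Cultures contained 2% hematocrit erythrocytes at 0.1% final parasitemia.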
Shiga inhibitor = inhibitors of Shiga toxin in Vero cells | Vero cells, Shiga toxin protein synthesis inhibition reporter | inhibition, % at 38.7 µM | actives 9.2% (n = 290,000) | AID 2315; in the data active means inhibition mostly above about 28%, no sharp cut-off; inactive means mostly below about 43%; further: 0% is about no effect
SARS PLpro yeast = blocks SARS-CoV papain-like protease in a yeast assay; S. cerevisiae expressing SARS-CoV PLpro, growth rescue; Potency, µM (titrated, usually from 32.9 µM), without a hit: top-dose activity, positive = growth rescue, usual class: activators; actives 0.19% (n = 330,000); AID 485353; further: potency means the concentration at half of the fitted maximal effect; 0% is about no effect; nearly all actives have a fitted effect of over 55% in size
CHX counter = affects cycloheximide protein synthesis inhibition readout, counter-screen | cell reporter, cycloheximide protein synthesis inhibition counterscreen | max response, % | actives 12% (n = 300,000) | AID 2314; in the data active means max response mostly above about 13%, no sharp cut-off; inactive means mostly below about 14%; further: read at 38.3 µM for the half of the compounds with a filed dose; 0% is about no effect
NS1 inh = influenza NS1 inhibition; Potency, µM (series often up to 46.1 µM), for inactives: at the highest dose activity, positive = more growth; actives 0.4% (n = 270,000); AID 2326; further: potency means the concentration at half of the fitted maximal effect; actives are rising curves; nearly all actives have a fitted effect of over 50% in size
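Compounds were scored for reversing the slow growth caused by influenza A NS1 in S. cerevisiae, measured by optical density at 600 nm. Assay medium contained 2% galactose at pH 6.0; NS1-free yeast of the same strain were the positive control.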
An asterisk follows results filed as active; [ ] = remark or other dose. Compounds with a hit are over-represented: about 21% of the library has one in this group of screens. Unless noted, the call rests on the fitted dose curve.

COc1cccc(/C=C2\SC(N)=NC2=O)c1OS(=O)(=O)c1ccccc1 was read as Pf growth 96h 44%, Pf growth 48h -11%, Shiga inhibitor 9, SARS PLpro yeast -5% and CHX counter -8.
For Clc1cccc(NCc2ccccc2)n1 the results were Pf growth 96h -27%[5.75 µM], Pf growth 48h 13%, Shiga inhibitor 37, SARS PLpro yeast 1%, CHX counter -2 and NS1 inh -2%.
`Cc1cccc[n+]1CCCCCCCCCC[n+]1ccccc1C` gave Pf growth 96h -15%, Pf growth 48h inconclusive, Shiga inhibitor -17, SARS PLpro yeast -2%, CHX counter -1 and NS1 inh 0%.
For CC(=O)N1CCN(c2ccc(NC(=O)c3ccccc3)cc2)CC1 the results were Pf growth 96h inconclusive, Pf growth 48h 54%, Shiga inhibitor 39*, SARS PLpro yeast -14%, CHX counter 23* and NS1 inh -8%.
Screening CCSc1nc(C2CC2)cc(-c2cccs2)c1C#N returned Pf growth 96h 2%, Shiga inhibitor 10, SARS PLpro yeast -16%, CHX counter 16* and NS1 inh -2%.
For Cc1ccc(CN2CCN(Cc3nc4ccccc4nc3C)CC2CCO)cc1 (stereo not given) the results were Pf growth 96h inconclusive, Pf growth 48h inconclusive, Shiga inhibitor -22, SARS PLpro yeast 1%, CHX counter -5 and NS1 inh 0%.
COc1ccc2c(c1OC)C(=O)N(c1ccc(C)cc1)C2 was read as Pf growth 96h 141%, Pf growth 48h 147%, Shiga inhibitor 86*, SARS PLpro yeast 1%, CHX counter 54* and NS1 inh -32%.
For S=C(NCc1ccc2c(c1)OCO2)NCc1ccc2c(c1)OCO2 the results were Pf growth 96h 57%, Pf growth 48h 1%, Shiga inhibitor -1, SARS PLpro yeast 8%, CHX counter 0 and NS1 inh 9%.
Screening CCn1c2ccccc2c2cc(NC(=O)COC(=O)c3cc(S(N)(=O)=O)c(Cl)cc3Cl)ccc21 returned Pf growth 96h 26%, Pf growth 48h 29%, Shiga inhibitor -9, SARS PLpro yeast 1%, CHX counter -2 and NS1 inh 3%.
CN(C)c1ccc(NC(=O)c2ccc3nc[nH]c3c2)cc1 was read as Pf growth 96h 130%, Pf growth 48h 61%, Shiga inhibitor 138*, SARS PLpro yeast 2%, CHX counter 51* and NS1 inh -1%.
For COc1ccc(S(=O)(=O)N2CCCCCC2)cc1C(=O)N(C)CC(=O)Nc1cc(C)ccc1C the results were Pf growth 96h inconclusive, Pf growth 48h -5%, Shiga inhibitor 12, CHX counter -2 and NS1 inh 13%.
Screening CCOC(=O)C(=O)N1CCN(c2cc3c(cc2[N+](=O)[O-])n(C)c(=O)n3C)CC1 returned Pf growth 96h 99%, Pf growth 48h 14%, Shiga inhibitor 1, SARS PLpro yeast 1%, CHX counter -2 and NS1 inh -1%.
Cc1c(C(=O)O/N=C(\N)c2ccccn2)cccc1[N+](=O)[O-] was read as Pf growth 96h inconclusive, Pf growth 48h -29%, Shiga inhibitor 28, SARS PLpro yeast -3%, CHX counter 22* and NS1 inh -43%.
`CC(C)c1ccc(CNc2nnnn2C)cc1` gave Pf growth 96h -22%, Pf growth 48h -11%, Shiga inhibitor -7, SARS PLpro yeast 0%, CHX counter -1 and NS1 inh -4%.
Screening CCNc1nc(NC(C)C)nc(Oc2ccc(=O)n(C)n2)n1 returned Pf growth 96h 26%, Pf growth 48h -2%, Shiga inhibitor -8, SARS PLpro yeast 0%, CHX counter 1 and NS1 inh 5%.
Screening CCOC(=O)c1c(N2CCCCC2)c2ccccc2[nH]c1=O returned Pf growth 48h 1%, Shiga inhibitor -1, SARS PLpro yeast -10%, CHX counter -1 and NS1 inh 3%.
For O=C(Nc1nccs1)c1ccc[nH]c1=O the results were Pf growth 96h 9%, Pf growth 48h 42%, SARS PLpro yeast 3%, CHX counter 25* and NS1 inh 15%.
Screening Cc1ccc(NC(=O)c2noc3c2CCC3)cc1C returned Pf growth 96h inconclusive, Pf growth 48h 7%, Shiga inhibitor 93*, SARS PLpro yeast 0% and CHX counter 28*.
`Cc1cc(=O)[nH]c2cc(O)ccc12` gave Pf growth 96h 33%, Pf growth 48h 8%, Shiga inhibitor 13, SARS PLpro yeast -3%, CHX counter -2 and NS1 inh 7%.
For O=C(CCSc1nc(-c2ccco2)cc(C(F)(F)F)n1)N1CCCc2ccccc21 the results were Pf growth 48h 15µM*, Shiga inhibitor 21, SARS PLpro yeast -16%, CHX counter 5 and NS1 inh -35%.
`COC(=O)c1ccccc1NC(=O)COC(=O)c1ccc(C)c(NC(=O)c2ccco2)c1` gave Pf growth 96h 2.3µM*, Pf growth 48h 2.3µM*, Shiga inhibitor 34, SARS PLpro yeast -4%, CHX counter -3 and NS1 inh -18%.
Screening Cc1ccc2[nH]c3c(NCc4ccccc4)ncnc3c2c1 returned Pf growth 96h inconclusive, Pf growth 48h inconclusive, Shiga inhibitor 80*, SARS PLpro yeast -3%, CHX counter 39* and NS1 inh -2%.
`O=C(COc1ccc2c3c(c(=O)oc2c1)CCCC3)N1C[C@H]2C[C@@H](C1)c1cccc(=O)n1C2` gave Pf growth 96h inconclusive, Pf growth 48h -28%, Shiga inhibitor -5, SARS PLpro yeast 7%, CHX counter -4 and NS1 inh -1%.
Screening C[C@]12c3[nH]c4cc(-c5ccco5)ccc4c3CCN1C(=O)[C@@H](CC(=O)NCCCn1ccnc1)C[C@@H]2C(=O)N1CCCCC1 returned SARS PLpro yeast -11%.
`C/C=C/CSc1nc2c(c(=O)[nH]c(=O)n2C)n1Cc1ccc(C)cc1` gave Pf growth 96h inconclusive, Pf growth 48h 13µM*, Shiga inhibitor -8, SARS PLpro yeast -3%, CHX counter 3 and NS1 inh 7%.
